Bioassay records (PubChem BioAssay)
CF NFkB block – cystic fibrosis NF-kB activation inhibition | KKLEB NF-kB-GFP reporter, PAF-induced, GFP fluorescence overnight | inhibition, % at 5 µM | hit rate 0.86% among 360,000 | AID 588850;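 active means at least 50% inhibition at 5 µM, scaled per plate between neutral and stimulator controls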;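 further: PAF is a Pseudomonas aeruginosa culture filtrate used as stimulus; plate controls were PAF-stimulated DMSO wells for no effect and unstimulated DMSO wells for full effect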
hiPSC survival – hiPSC single-cell survival enhancement; ATPlite luminescence; 100% = ROCK inhibitor wells, 0% = DMSO; survival enhancement, % at 20 µM; hit rate 0.044% among 360,000; AID 602274; in the data active means survival enhancement above about 18%;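 further: cells exposed to compounds for 16 hours before the ATP read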
HIF-2a inh – HIF-2a inhibition; 786-0 RCC cells HIF-2a reporter, luciferase luminescence, overnight; hit rate 0.72% among 360,000; inhibition, % at 18.8 µM; AID 624352;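 active means inhibition of the luminescence signal of 40% or more relative to plate controls, in a single-dose primary screen at 18.75 µM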
PPC-1+TRAIL kill – PPC-1 cancer cell killing with TRAIL present; PPC-1 cells + TRAIL, ATPLite viability luminescence; hit rate 0.41% among 220,000; cell killing (% activity), % at 4 µM or 5 µM;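 active means cell killing above 50% in the first pass at 4 µM, then a duplicate retest at 5 µM averaging 50% or more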;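 further: plate controls were cells with TRAIL plus DMSO for no effect and medium-only wells lacking cells for full effect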
KKLEB cytotox – counter-screen for CF NF-kB inhibitors: cytotoxicity; KKLEB CF airway cells viability, ATPlite luminescence, overnight; hits give low values; cells stimulated with P. aeruginosa culture filtrate; activity change (cytotoxicity), % at 5 µM; hit rate 0.36% among 360,000; AID 602141;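 active means corrected activity change at or below -50% at 5 µM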
C8 TRAIL sens – caspase-8 TRAIL sensitization; NB7+C8 cells + TRAIL, ATPlite viability luminescence; inhibition (viability loss, TRAIL sensitization), % at 10 µM; hit rate 1% among 360,000; AID 624354;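 active means compounds causing at least 50% loss of cell viability in the single-dose screen, relative to plate controls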
* = called active by the depositor; . = no result shown. Rows were chosen to be rich in hits. Some 2.2% of all compounds tested hit in one or more screens of this group.

SMILES | CF NFkB block | hiPSC survival | HIF-2a inh | PPC-1+TRAIL kill | KKLEB cytotox | C8 TRAIL sens
CN(C)C(=O)Oc1ccc(OC(=O)N(C)C)cc1 | 5 | -3 | -6 | 2 | -4 | -9
COC1C(OC(=O)c2ccc(C)[nH]2)C(O)C(Oc2ccc3c(O)c(NC(=O)c4ccc(O)c(CC=C(C)C)c4)c(=O)oc3c2Cl)OC1(C)C (stereo not given) | 23 | 0 | -6 | 4 | 5 | 9
O=C1NC(=O)C(=Cc2ccc(SC3CCCCC3)o2)C(=O)N1 | 8 | -1 | 52* | 21 | 11 | 4
COc1ccc(-n2nnnc2C(c2ccccc2)N2CCC(n3c(=O)[nH]c4ccccc43)CC2)cc1 (stereo not given) | 81* | -1 | -24 | . | -70* | -5
CS(=O)(=O)N1Cc2cnnn2-c2ccccc2C1C#N (stereo not given) | -12 | 1 | 4 | . | 4 | -11
O=C1NC(=S)NC(=O)C1=Cc1ccc(Br)s1 | 11 | -1 | 79* | . | 12 | 18
CCOC(=O)c1cccc(-[n+]2c(-c3ccccc3)cc(-c3ccccc3)cc2-c2ccccc2)c1 | 3 | -4 | -9 | . | -5 | 58*
O=c1[nH]c2ccccc2n1C1CCN(C(c2cccs2)c2nnnn2-c2ccc3c(c2)OCCO3)CC1 (stereo not given) | 87* | 3 | -36 | . | -79* | 3
OCC[n+]1c2ccccc2nc2ccc(N3CCOCC3)cc21 | -2 | 0 | 11 | 12 | 4 | 34
C[C@H]1CCC/C=C/[C@@H]2C[C@H](O)C[C@H]2[C@@H](O)/C=C/C(=O)O1 | 64* | -6 | 39 | . | -47 | 42
CCOC(=O)[C@]12Cc3cc(Cl)ccc3[C@H]1N(C)C(=O)c1ccccc12 | . | 0 | 18 | . | . | 7
Oc1ccc2c3c1OC1c4[nH]c5ccccc5c4C[C@@]4(O)C(C2)N(CC2CC2)CC[C@]314 (stereo not given in full) | 4 | 1 | -2 | . | 11 | -26
COC(=O)C[C@]1(C(=O)OC)CN(C#N)N(c2ccc(Cl)cc2)C12c1ccccc1-c1ccccc12 | 88* | -4 | 85* | 48 | -96* | 91*
Cc1cc(C)[n+](CCCC[n+]2c(C)cc(C)cc2C)c(C)c1 | -4 | -2 | 13 | . | 7 | -10
O=c1[nH]c2ccccc2n1C1CCN(C(c2cc3ccccc3o2)c2nnnn2Cc2ccccc2)CC1 (stereo not given) | 82* | 1 | -22 | . | -96* | 87*
O=c1[nH]c2ccccc2n1C1CCN(C(CCc2ccccc2)c2nnnn2C2CCCC2)CC1 (stereo not given) | 84* | 3 | -99 | . | -96* | 14
CC(C)(C)n1cc(C(=O)c2ccc3ccccc3c2O)cn1 | 8 | -2 | -5 | 42 | -20 | 50*
C=C1C(=O)O[C@@H]2C[C@@H](C)[C@H]3C=CC(=O)[C@]3(O)C[C@@H]12 | -47 | -5 | 9 | -5 | 8 | 11
CCOC(=O)c1ccccc1C(=O)OCC | 1 | -1 | 3 | . | 5 | -4
CN1Cc2cnnn2-c2ccccc2C1C#N (stereo not given) | -3 | 40* | -1 | . | -6 | -9
COc1cccc2c1C(=O)c1c(O)c3c(c(O)c1C2=O)CC(O)(C(C)=NO)CC3OC1CC(N)C(O)C(C)O1 (stereo not given) | -254 | -3 | -11 | . | -12 | 53*
O=C1c2ccccc2-n2nncc2C2c3cc(Br)ccc3CCN12 (stereo not given) | -28 | 1 | 14 | . | 5 | -15
Clc1cccc(N2CCNCC2)c1Cl | -2 | 0 | 21 | 24 | -67* | -1
CCCCCn1c(=O)c(C(=O)Nc2ccncc2)c(O)c2ccccc21 | . | . | . | 22 | . | .
CC1=CC(=C2C(=O)NC(=S)NC2=O)C=C(C(F)(F)F)N1CCc1ccccc1 | . | . | . | 1 | . | .
